# Screening data from PubChem.
# sEH inhibitor – soluble epoxide hydrolase inhibitors, primary screen, biochemical, human sEH. Bifunctional epoxide hydrolase 2 (Homo sapiens), P34913. recombinant human sEH enzymatic activity assay. inhibition, % at 2 µM. actives 0.34% (n = 91,000); in the data active means inhibition above about 80%
# CYP2C19 activ – human CYP2C19 activators, primary screen, biochemical, luminescence | Cytochrome P450 2C19 (Homo sapiens), P33261 | recombinant CYP2C19, luciferin-H EGE luminescence; active compounds read high; 0 = fully inhibited enzyme, 1 = untreated enzyme | activation factor at 5 µM | 96,000 tested, under 10 active | AID 1025, 2008;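 active means activation factor of at least 2 at 5 µM in the primary screen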;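 further: 0 = wells with 2.5 mM tranylcypromine and 1 = vehicle-only wells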
# CYP2C19 inh – blockers of cytochrome P450 2C19 activity – biochemical, luminescence, ADME assay, primary screen | actives 21% (n = 96,000) | inhibition, % at 5 µM | AID 778, 2007 | P33261 | CYP2C19 Supersomes, luciferin-H EGE luminescence, 30 min;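 active means CYP2C19 inhibition above a set limit at 5 µM in the primary screen, cut at about 50% in these data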;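 further: plate controls were negative control wells for no effect and 2.5 mM tranylcypromine positive control for full effect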
# sEH activator – soluble epoxide hydrolase activators, primary screen, biochemical, human sEH | purified human sEH enzymatic activity, activator screen | actives 0.04% (n = 91,000) | Bifunctional epoxide hydrolase 2 (Homo sapiens), P34913 | activation, % at 2 µM | AID 717, 2007; in the data active means activation above about 37%
# CYP2C9 activ – human CYP2C9 activators, primary screen, biochemical, luminescence; actives 1.4% (n = 96,000); AID 1024, 2008; activation factor at 5 µM; recombinant CYP2C9, luciferin-H conversion; active compounds read high; factor 1 = untreated enzyme, 0 = blocked;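 active means activation factor of 2 or more for CYP2C9 at a 5 µM dose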;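 further: 0 = sulfaphenazole-blocked wells and 1 = vehicle-only wells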
# Target sequence (P11712 whole entry, looked up): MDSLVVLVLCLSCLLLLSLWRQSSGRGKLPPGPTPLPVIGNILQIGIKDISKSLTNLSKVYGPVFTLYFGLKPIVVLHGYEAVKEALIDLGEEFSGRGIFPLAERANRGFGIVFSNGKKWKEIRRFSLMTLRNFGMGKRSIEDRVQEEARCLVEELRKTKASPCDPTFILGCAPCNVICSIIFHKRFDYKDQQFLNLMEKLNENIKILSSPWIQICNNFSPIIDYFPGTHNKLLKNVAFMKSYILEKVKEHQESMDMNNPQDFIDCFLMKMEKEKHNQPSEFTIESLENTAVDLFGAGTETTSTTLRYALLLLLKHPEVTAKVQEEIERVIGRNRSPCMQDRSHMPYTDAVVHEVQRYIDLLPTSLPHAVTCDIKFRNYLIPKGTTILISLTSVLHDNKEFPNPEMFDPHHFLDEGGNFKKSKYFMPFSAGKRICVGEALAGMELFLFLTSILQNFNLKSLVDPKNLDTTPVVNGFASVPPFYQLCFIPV
# CYP2C9 inhib – blockers of cytochrome P450 2C9 activity – biochemical, luminescence, ADME assay, primary screen; P11712; CYP2C9 Supersomes, luciferin-H conversion; actives 20% (n = 96,000); inhibition, % at 5 µM;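 active means blocking of liver enzyme CYP2C9 beyond about 50% at 5 µM, limit read from the data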
# Active calls of the source: *; x = no result given. This is a sample that favours compounds with a hit; in the whole collection about 27% have one here.
SMILES,sEH inhibitor,CYP2C19 activ,CYP2C19 inh,sEH activator,CYP2C9 activ,CYP2C9 inhib
N#Cc1cc(-c2ccccc2)cnc1Cl,x,0.9,10.6,x,1,-0.8
c1ccc(Cn2nnnc2C(c2cccs2)N2CCc3ccccc3C2)cc1 (stereo not given),x,0.1,92.4*,x,0.3,70.5*
Cc1ccc(S(=O)(=O)C(CCC(=O)c2ccc(Cl)cc2)C(N)=O)cc1 (stereo not given),-6.6,1.1,-7.6,4.0,1.6,-63.1
CCOc1ccc(OCC)c(-c2c(=O)n(OCc3ccccc3C(=O)OC)c3ccccc3[n+]2[O-])c1,2.4,0.6,37.1,-0.4,0.6,37.9
CC(C)C1Nc2ccc(S(N)(=O)=O)cc2C2C=CCC21 (stereo not given),-4.8,0.3,69.3*,1.3,0.7,25.4
COc1ccc(CCNC(=O)CCN2C(=O)COc3ccccc32)cc1OC,x,0.2,82.1*,x,0.8,23.6
O=C(Nc1ccc(Cl)cc1)N(CCCN1CCOCC1)Cc1cccs1,-10.8,0.2,83.6*,9.1,0.5,48.1
Cc1ccc(C)c(N2CCN(S(=O)(=O)c3ccc4[nH]c(=O)c(=O)[nH]c4c3)CC2)c1,6.9,0.8,16.2,-6.2,0.3,66.5*
CCSc1nc(N)c(C#N)c(-c2ccccc2Cl)c1C#N,-7.8,1.1,-5.7,9.3,0.7,32.5
CC1(C)Cc2c(C#N)c(NC3CCCCC3)nc(-c3ccco3)c2CO1,x,0.9,6.1,x,0.4,60.3*
COc1cccc(Cn2nnc(C(=O)NCCc3ccc(Cl)cc3)c2N)c1,28.4,1,1.3,-30.3,1,2.7
CN(C)c1oc(-c2ccccc2Cl)nc1P(=O)(c1ccccc1)c1ccccc1,-2.1,0.6,35.6,4.1,0.3,67.2*
CC1(C)Cc2noc(N)c2C(C)(C)N1OC(=O)c1ccccc1,4.3,0,100.3*,-5.0,0.4,56.9*
CCOc1ccc(S(=O)(=O)NCc2ccco2)c2ccccc12,1.3,0.4,63.6*,0.2,1.1,-13.6
COc1ccc(C(=O)N[C@H]2COC(C)(C)O[C@H]2c2ccccc2)cc1,12.8,1,-1.0,-11.1,1,-3.3
CS(=O)(=O)N(Cc1ccc(Cl)cc1)c1ccc(C(=O)NCCC2=CCCCC2)cc1,-9.5,1.1,-11.6,4.8,0.9,6.4
O=C(NCc1ccco1)c1cc(-c2ccncc2)nc2ccccc12,x,0.2,80.2*,x,0.4,57.3*
CCOc1ccc(Oc2ccc(-c3nnc(-c4ccccc4)o3)cc2[N+](=O)[O-])cc1,x,0.9,12.4,x,0.9,13.2
Clc1ccc2nc(C3CCN(Cc4nnnn4C4CCCCC4)CC3)[nH]c2c1,17.8,x,x,-18.0,x,x
Cc1ccc(C(=O)NNC(=S)Nc2cccc(Cl)c2Cl)cc1[N+](=O)[O-],2.6,0.8,24.6,-2.4,0.2,76.2*
O=C(c1cccc(S(=O)(=O)NCc2ccccc2)c1)N1CCN(Cc2ccccc2)CC1,-4.2,0.4,64.8*,7.5,0.7,30.2
CC(C)C(c1nnnn1Cc1ccc(F)cc1)N1CCN(C(=O)c2ccco2)CC1 (stereo not given),-0.5,0.5,50.3*,4.6,0.4,62.1*
CCNC(=S)NNC(=O)c1cc(-c2ccc(OCC)cc2)nc2ccccc12,3.5,0.6,43.3,-2.3,0.2,79.1*
O=C(NCc1ccc2c(c1)OCO2)C1COc2ccccc2O1 (stereo not given),5.4,x,x,-4.0,x,x
CCOC(=O)Cn1c(CN2CCN(c3cccc(Cl)c3)CC2)nc2c1c(=O)[nH]c(=O)n2C,6.7,x,x,-6.7,x,x
O=C(NCCCN1CCN(c2cccc(Cl)c2)CC1)c1nc(-c2ccncc2)no1,10.5,0.3,69.5*,-8.8,0.1,87.4*
O=C(NC1CCCCC1)C1CCN(S(=O)(=O)c2cccc3cccnc23)CC1,23.6,0.4,55.2*,-22.3,3.4*,-241.6
S=C(Nc1ccc(Cl)cc1Cl)Nc1ccccc1Oc1ccccc1,7.8,1.1,-14.1,-7.4,1.1,-11.4
